Several values for one entry are separate records, joined by “and”; a condition that tells them apart may be missing. Equal values may be shown once. The whole screen tested about 5,500 compounds, of which about 2,000 (36%) were called active. Inconclusive results (about 18%) are left out. Cut-off read from the data, not from the text of the source: active = normalized growth mostly below about 0.91 (no sharp cut-off); inconclusive = no clear call, values can overlap the other calls; inactive = mostly above about 0.92. Some of the results follow.
Assay: chemical genetic growth profiling, strain panel (AID 1159580);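 note: tested at 20 µM; growth read once vehicle control cultures reached saturation at 30 °C; 1 = growth at the plate median or of vehicle wells; lower values mean less growth of the strain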
Conditions: growth OD

Measured: normalized growth

CCCn1c(=O)c2[nH]c(C3CCCC3)nc2n(CCC)c1=O
inactive: S. cerevisiae deletion strains, locus YJR043C, strain POL32, active compounds read low 0.989 | S. cerevisiae deletion strains, locus YJR075W, strain HOC1, active compounds read low 0.968 and 0.985 | S. cerevisiae deletion strains, locus YKL009W, strain mrt4, active compounds read low 0.966 | S. cerevisiae deletion strains, locus YKL068W, active compounds read low 0.965 | S. cerevisiae deletion strains, locus YKL085W, strain MDH1 (second series), active compounds read low 0.994 | S. cerevisiae deletion strains, locus YKL085W, strain MDH1, active compounds read low 0.994 | S. cerevisiae deletion strains, locus YKL160W, strain elf1, active compounds read low 0.996 | S. cerevisiae deletion strains, locus YKL190W, strain CNB1, active compounds read low 0.981 | S. cerevisiae deletion strains, locus YKR001C, strain vps1, active compounds read low 0.964 | S. cerevisiae deletion strains, locus YKR026C, strain gcn3, active compounds read low 0.998 | S. cerevisiae deletion strains, locus YKR091W, strain srl3, active compounds read low 0.982 | S. cerevisiae deletion strains, locus YLL001W, strain dnm1, active compounds read low 0.986 | S. cerevisiae deletion strains, locus YLL026W, active compounds read low 0.974 | S. cerevisiae deletion strains, locus YLL041C, strain sdh2, active compounds read low 0.979 | S. cerevisiae deletion strains, locus YLR027C, strain aat2, active compounds read low 0.987 | S. cerevisiae deletion strains, locus YLR039C, strain RIC1, active compounds read low 0.881 | S. cerevisiae deletion strains, locus YLR058C, strain SHM2, active compounds read low 0.982 | S. cerevisiae deletion strains, locus YLR102C, strain apc9, active compounds read low 0.957 | S. cerevisiae deletion strains, locus YLR221C, strain rsa3, active compounds read low 1 | S. cerevisiae deletion strains, locus YLR258W, strain gsy2, active compounds read low 0.963 | S. cerevisiae deletion strains, locus YLR262C, strain YPT6 (second series), active compounds read low 0.965 | S. cerevisiae deletion strains, locus YLR262C, strain YPT6, active compounds read low 0.854 | S. cerevisiae deletion strains, locus YLR268W, strain sec22, active compounds read low 0.957 | S. cerevisiae deletion strains, locus YLR320W, strain mms22, active compounds read low 0.974 | S. cerevisiae deletion strains, locus YLR330W, strain CHS5, active compounds read low 0.98 | S. cerevisiae deletion strains, locus YLR342W, strain FKS1 (second series), active compounds read low 0.979 | S. cerevisiae deletion strains, locus YLR342W, strain FKS1, active compounds read low 0.987 | S. cerevisiae deletion strains, locus YLR357W, strain rsc2, active compounds read low 0.986 | S. cerevisiae deletion strains, locus YLR370C, strain arc18, active compounds read low 0.986 | S. cerevisiae deletion strains, locus YLR371W, strain rom2, active compounds read low 0.951 | S. cerevisiae deletion strains, locus YLR384C, strain iki3, active compounds read low 0.995 | S. cerevisiae deletion strains, locus YLR418C, strain cdc73, active compounds read low 1.01 | S. cerevisiae deletion strains, locus YML016C, strain PPZ1, active compounds read low 0.992 | S. cerevisiae deletion strains, locus YML032C, strain rad52, active compounds read low 0.959 | S. cerevisiae deletion strains, locus YML120C, strain ndi1, active compounds read low 0.997 | S. cerevisiae deletion strains, locus YML124C, strain tub3, active compounds read low 0.972 | S. cerevisiae deletion strains, locus YMR058W, strain fet3, active compounds read low 1 | S. cerevisiae deletion strains, locus YMR078C, strain ctf18, active compounds read low 0.972 | S. cerevisiae deletion strains, locus YMR125W, strain sto1, active compounds read low 0.994 | S. cerevisiae deletion strains, locus YMR129W, active compounds read low 0.968 | S. cerevisiae deletion strains, locus YMR205C, strain PFK2, active compounds read low 0.967 | S. cerevisiae deletion strains, locus YMR223W, strain ubp8, active compounds read low 0.97 | S. cerevisiae deletion strains, locus YMR231W, strain pep5, active compounds read low 0.994 | S. cerevisiae deletion strains, locus YMR263W, strain SAP30, active compounds read low 0.993 | S. cerevisiae deletion strains, locus YMR307W, strain GAS1, active compounds read low 0.947 | S. cerevisiae deletion strains, locus YNL067W, strain RPL9B, active compounds read low 0.986 | S. cerevisiae deletion strains, locus YNL071W, strain lat1, active compounds read low 0.997 | S. cerevisiae deletion strains, locus YNL128W, strain TEP1, active compounds read low 1 | S. cerevisiae deletion strains, locus YNL153C, strain GIM3, active compounds read low 0.998 and 0.965 | S. cerevisiae deletion strains, locus YNL175C, strain NOP13, active compounds read low 0.977 | S. cerevisiae deletion strains, locus YNL197C, strain WHI3, active compounds read low 0.976 | S. cerevisiae deletion strains, locus YNL209W, strain ssb2, active compounds read low 0.994 | S. cerevisiae deletion strains, locus YNL224C, strain SQS1, active compounds read low 0.975 | S. cerevisiae deletion strains, locus YNL233W, strain BNI4, active compounds read low 0.991 | S. cerevisiae deletion strains, locus YNL248C, strain rpa49, active compounds read low 0.992 | S. cerevisiae deletion strains, locus YNL250W, strain rad50, active compounds read low 0.973 | S. cerevisiae deletion strains, locus YNL271C, strain bni1, active compounds read low 0.974 | S. cerevisiae deletion strains, locus YNL298W, strain CLA4, active compounds read low 0.972 | S. cerevisiae deletion strains, locus YNL307C, strain MCK1, active compounds read low 0.97 | S. cerevisiae deletion strains, locus YNL322C, strain KRE1 (second series), active compounds read low 0.986 | S. cerevisiae deletion strains, locus YNL322C, strain KRE1, active compounds read low 0.984 and 0.987 | S. cerevisiae deletion strains, locus YNR049C, strain mso1, active compounds read low 0.984 | S. cerevisiae deletion strains, locus YNR052C, strain pop2, active compounds read low 0.975 | S. cerevisiae deletion strains, locus YOL006C, strain TOP1, active compounds read low 0.986 | S. cerevisiae deletion strains, locus YOL012C, strain htz1 0.878 | S. cerevisiae deletion strains, locus YOL147C, strain pex11, active compounds read low 0.962 | S. cerevisiae deletion strains, locus YOR001W, strain rrp6, active compounds read low 0.995 | S. cerevisiae deletion strains, locus YOR061W, strain CKA2, active compounds read low 0.995 | S. cerevisiae deletion strains, locus YOR069W, strain VPS5, active compounds read low 0.989 | S. cerevisiae deletion strains, locus YOR070C, strain gyp1, active compounds read low 0.993 | S. cerevisiae deletion strains, locus YOR080W, strain dia2, active compounds read low 0.984 | S. cerevisiae deletion strains, locus YOR083W, strain WHI5 (second series), active compounds read low 0.989 | S. cerevisiae deletion strains, locus YOR083W, strain WHI5, active compounds read low 1.01 | S. cerevisiae deletion strains, locus YOR106W, strain vam3, active compounds read low 0.996 | S. cerevisiae deletion strains, locus YOR136W, strain idh2, active compounds read low 0.954 | S. cerevisiae deletion strains, locus YOR144C, strain elg1, active compounds read low 0.965 | S. cerevisiae deletion strains, locus YOR184W, strain ser1, active compounds read low 0.955 | S. cerevisiae deletion strains, locus YOR265W, strain rbl2, active compounds read low 0.991 | S. cerevisiae deletion strains, locus YOR270C, strain vph1, active compounds read low 0.998 | S. cerevisiae deletion strains, locus YOR290C, strain snf2, active compounds read low 0.923 | S. cerevisiae deletion strains, locus YOR316C, strain cot1, active compounds read low 0.977 | S. cerevisiae deletion strains, locus YPL051W, strain arl3, active compounds read low 0.987 | S. cerevisiae deletion strains, locus YPL055C, strain LGE1, active compounds read low 0.976 | S. cerevisiae deletion strains, locus YPL078C, strain atp4, active compounds read low 0.994 | S. cerevisiae deletion strains, locus YPL106C, strain sse1, active compounds read low 0.976 | S. cerevisiae deletion strains, locus YPL240C, strain hsp82, active compounds read low 0.983 | S. cerevisiae deletion strains, locus YPL241C, strain CIN2, active compounds read low 0.954 and 1.01 | S. cerevisiae deletion strains, locus YPR119W, strain clb2, active compounds read low 0.967 | S. cerevisiae deletion strains, locus YPR141C, strain kar3, active compounds read low 0.977 | S. cerevisiae deletion strains, locus YPR163C, strain tif3, active compounds read low 0.969 | S. cerevisiae deletion strains, locus YPR167C, strain met16, active compounds read low 0.982 | S. cerevisiae deletion strains, strain wtn01, active compounds read low 0.98 | S. cerevisiae strains, strain wild type, active compounds read low 0.981

— PubChem BioAssay AID1159580 (chemical genetic matrix, 2015)
